Experiment in all cases: DAPPL (digital affinity profiling via proximity ligation, sequencing); 10 mM Tris-HCl pH 7.5, 50 mM NaCl, 1 mM DTT, 4% glycerol, room temperature, 30 min; GST-TFs on glutathione beads, 16-mer random dsDNA library, 0.1% formaldehyde crosslink after washing; high values mean tight binding
The target in one assay is T1, FEV (Homo sapiens, UniProt Q99581 1-238).
T1 sequence: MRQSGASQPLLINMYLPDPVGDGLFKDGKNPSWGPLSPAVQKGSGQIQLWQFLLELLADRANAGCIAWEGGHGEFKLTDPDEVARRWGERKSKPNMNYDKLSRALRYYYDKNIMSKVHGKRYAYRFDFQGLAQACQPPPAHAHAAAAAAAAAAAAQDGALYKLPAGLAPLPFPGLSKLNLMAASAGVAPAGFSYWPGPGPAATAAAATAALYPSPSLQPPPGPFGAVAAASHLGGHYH
The settings on record: protein: recombinant; tags: N-terminal GST; dsDNA, one strand shown. Summed up:
(§1)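 In yeast, human transcription factors were expressed with a GST fusion, then pulled down on glutathione beads and given DNA barcodes. Pooled with a tag-only sample, they were exposed to 200 nmole of a 16-mer random double-stranded DNA library (Tris/NaCl/DTT/glycerol buffer, room temperature, 30 min), washed, crosslinked with 0.1% formaldehyde, proximity-ligated using BsaI/T4 ligase for 1 h at 37 °C, PCR-amplified and read on an Illumina NextSeq500. Each hexamer's frequency of reads for a factor, divided by the matching frequency for the tag-only sample, gives the binding signal.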

In another assay the target is ETV5 (Homo sapiens, UniProt P41161 1-510). The settings on record: protein: recombinant; tags: N-terminal GST; dsDNA, one strand shown. Summed up: as §1
For the next assay, the target named is HSF1 (Homo sapiens, UniProt Q00613 1-529). The settings on record: protein: recombinant; tags: N-terminal GST; chain copies: 3; dsDNA, one strand shown. Summed up:
as §1

A further assay concerns the target T2, SPIC (Homo sapiens, UniProt Q8N5J4 1-248).
T2 sequence: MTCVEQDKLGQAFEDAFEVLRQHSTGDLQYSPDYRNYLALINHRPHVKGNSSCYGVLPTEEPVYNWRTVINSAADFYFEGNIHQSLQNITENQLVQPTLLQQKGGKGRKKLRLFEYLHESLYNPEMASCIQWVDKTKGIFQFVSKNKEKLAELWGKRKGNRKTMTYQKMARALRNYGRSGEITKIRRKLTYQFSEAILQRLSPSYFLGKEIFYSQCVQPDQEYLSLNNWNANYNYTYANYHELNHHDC
The settings on record: protein: recombinant; tags: N-terminal GST; dsDNA, one strand shown. In a few lines: as §1

The target of a further assay is ELF4 (Homo sapiens, UniProt Q99607 1-663). The settings on record: protein: recombinant; tags: N-terminal GST; dsDNA, one strand shown. Summed up: as §1
The target in the next assay is T3, ELK4 (Homo sapiens, UniProt P28324-2 1-405).
T3 sequence: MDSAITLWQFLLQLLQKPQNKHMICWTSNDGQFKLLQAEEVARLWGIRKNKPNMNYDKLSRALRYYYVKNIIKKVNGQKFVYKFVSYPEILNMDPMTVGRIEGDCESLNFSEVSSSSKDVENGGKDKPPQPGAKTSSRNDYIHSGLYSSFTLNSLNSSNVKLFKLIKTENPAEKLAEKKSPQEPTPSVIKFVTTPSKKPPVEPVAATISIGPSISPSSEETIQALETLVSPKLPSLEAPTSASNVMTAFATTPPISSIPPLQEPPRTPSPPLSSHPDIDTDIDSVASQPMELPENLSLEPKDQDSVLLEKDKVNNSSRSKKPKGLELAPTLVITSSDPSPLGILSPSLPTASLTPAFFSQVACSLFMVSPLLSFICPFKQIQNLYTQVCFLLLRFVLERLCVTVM
The settings on record: protein: recombinant; tags: N-terminal GST; dsDNA, one strand shown. In a few lines:
as §1

In another assay the target is T4, ETV2 (Homo sapiens, UniProt O00321 1-342).
T4 sequence: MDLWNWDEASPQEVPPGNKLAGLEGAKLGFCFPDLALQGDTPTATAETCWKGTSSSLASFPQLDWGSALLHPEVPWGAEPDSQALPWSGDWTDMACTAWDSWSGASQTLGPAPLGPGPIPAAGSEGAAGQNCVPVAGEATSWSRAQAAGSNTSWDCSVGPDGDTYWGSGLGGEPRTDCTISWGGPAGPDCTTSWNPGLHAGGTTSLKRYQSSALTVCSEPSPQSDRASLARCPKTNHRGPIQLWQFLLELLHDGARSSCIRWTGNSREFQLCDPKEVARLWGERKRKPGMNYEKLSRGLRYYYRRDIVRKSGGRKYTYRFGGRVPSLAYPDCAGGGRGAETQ
The settings on record: protein: recombinant; tags: N-terminal GST; dsDNA, one strand shown. Summed up:
as §1

In the next assay the target is T5, ELF3 (Homo sapiens, UniProt P78545 1-371).
T5 sequence: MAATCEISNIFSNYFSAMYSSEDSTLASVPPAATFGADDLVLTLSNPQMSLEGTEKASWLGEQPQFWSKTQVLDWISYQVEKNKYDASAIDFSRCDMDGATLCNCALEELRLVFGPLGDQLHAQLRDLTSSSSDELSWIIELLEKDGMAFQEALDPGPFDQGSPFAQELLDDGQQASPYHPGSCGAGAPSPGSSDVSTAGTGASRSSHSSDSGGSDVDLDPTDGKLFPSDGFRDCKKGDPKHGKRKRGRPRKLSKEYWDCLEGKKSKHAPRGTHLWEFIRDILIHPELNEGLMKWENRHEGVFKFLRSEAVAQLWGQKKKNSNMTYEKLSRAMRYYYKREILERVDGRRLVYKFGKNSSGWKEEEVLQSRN
The settings on record: protein: recombinant; tags: N-terminal GST; dsDNA, one strand shown. In a few lines: as §1

For the next assay, the target named is CRX (Homo sapiens, UniProt O43186 1-299). The settings on record: protein: recombinant; tags: N-terminal GST; dsDNA, one strand shown. In a few lines:
as §1

In the next assay the target is ETV1 (Homo sapiens, UniProt P50549 1-477). The settings on record: protein: recombinant; tags: N-terminal GST; dsDNA, one strand shown. Summed up:
as §1

Another assay deals with T6, ERF (Homo sapiens, UniProt P50548 1-548).
T6 sequence: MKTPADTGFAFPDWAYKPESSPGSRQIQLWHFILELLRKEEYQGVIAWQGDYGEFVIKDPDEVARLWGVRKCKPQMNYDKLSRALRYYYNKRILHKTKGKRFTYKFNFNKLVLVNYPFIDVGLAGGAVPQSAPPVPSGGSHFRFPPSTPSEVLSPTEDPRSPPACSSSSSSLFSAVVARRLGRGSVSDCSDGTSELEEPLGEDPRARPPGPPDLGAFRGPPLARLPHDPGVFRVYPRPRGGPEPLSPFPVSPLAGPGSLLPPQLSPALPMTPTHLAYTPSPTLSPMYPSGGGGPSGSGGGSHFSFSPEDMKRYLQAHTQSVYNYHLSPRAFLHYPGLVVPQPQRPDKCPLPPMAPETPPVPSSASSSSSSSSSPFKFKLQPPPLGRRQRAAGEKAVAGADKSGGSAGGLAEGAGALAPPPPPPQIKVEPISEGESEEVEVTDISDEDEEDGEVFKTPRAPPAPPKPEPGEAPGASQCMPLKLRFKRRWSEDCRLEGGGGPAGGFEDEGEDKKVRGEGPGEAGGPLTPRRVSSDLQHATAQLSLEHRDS
The settings on record: protein: recombinant; tags: N-terminal GST; dsDNA, one strand shown. Summed up: as §1

A further assay concerns the target T7, ETV3L (Homo sapiens, UniProt Q6ZN32 1-361).
T7 sequence: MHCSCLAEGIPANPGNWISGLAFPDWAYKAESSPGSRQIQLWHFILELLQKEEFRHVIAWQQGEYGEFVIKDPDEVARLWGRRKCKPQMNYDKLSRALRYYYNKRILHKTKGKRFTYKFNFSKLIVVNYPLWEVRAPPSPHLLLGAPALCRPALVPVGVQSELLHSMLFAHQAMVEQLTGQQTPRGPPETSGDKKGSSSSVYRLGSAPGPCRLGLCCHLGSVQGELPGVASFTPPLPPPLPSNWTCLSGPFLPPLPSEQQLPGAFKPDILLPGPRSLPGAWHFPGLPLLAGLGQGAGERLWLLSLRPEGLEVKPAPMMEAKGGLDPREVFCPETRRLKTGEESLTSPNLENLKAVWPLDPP
The settings on record: protein: recombinant; tags: N-terminal GST; dsDNA, one strand shown. In a few lines: as §1

In the next assay the target is T8, ETS2 (Homo sapiens, UniProt P15036 1-469).
T8 sequence: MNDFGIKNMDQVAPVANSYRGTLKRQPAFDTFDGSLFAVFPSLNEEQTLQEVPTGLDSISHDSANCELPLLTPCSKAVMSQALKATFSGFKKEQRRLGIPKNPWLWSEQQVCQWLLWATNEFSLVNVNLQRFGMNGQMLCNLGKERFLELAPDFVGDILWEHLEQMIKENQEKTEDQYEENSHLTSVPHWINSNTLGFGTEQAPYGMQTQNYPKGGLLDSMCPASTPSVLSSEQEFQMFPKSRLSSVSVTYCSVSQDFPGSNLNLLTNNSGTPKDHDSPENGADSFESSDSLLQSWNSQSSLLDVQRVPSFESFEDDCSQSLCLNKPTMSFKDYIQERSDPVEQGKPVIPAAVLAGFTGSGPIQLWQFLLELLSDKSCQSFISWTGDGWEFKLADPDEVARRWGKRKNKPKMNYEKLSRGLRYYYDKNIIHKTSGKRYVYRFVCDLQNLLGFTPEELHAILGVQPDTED
The settings on record: protein: recombinant; tags: N-terminal GST; dsDNA, one strand shown. Summed up: as §1

The target in the next assay is T9, SPDEF (Homo sapiens, UniProt O95238 1-335).
T9 sequence: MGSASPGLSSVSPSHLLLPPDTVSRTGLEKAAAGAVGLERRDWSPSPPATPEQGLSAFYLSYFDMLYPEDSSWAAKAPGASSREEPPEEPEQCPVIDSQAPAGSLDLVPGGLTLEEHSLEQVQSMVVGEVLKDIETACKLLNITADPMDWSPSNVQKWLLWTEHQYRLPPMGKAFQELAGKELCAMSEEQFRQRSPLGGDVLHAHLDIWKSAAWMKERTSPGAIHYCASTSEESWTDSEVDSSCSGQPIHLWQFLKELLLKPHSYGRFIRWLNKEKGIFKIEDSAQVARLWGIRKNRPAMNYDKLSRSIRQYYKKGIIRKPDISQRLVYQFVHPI
The settings on record: protein: recombinant; tags: N-terminal GST; dsDNA, one strand shown. Summed up:
as §1

The target in another assay is T10, ETV7 (Homo sapiens, UniProt Q9Y603 1-341).
T10 sequence: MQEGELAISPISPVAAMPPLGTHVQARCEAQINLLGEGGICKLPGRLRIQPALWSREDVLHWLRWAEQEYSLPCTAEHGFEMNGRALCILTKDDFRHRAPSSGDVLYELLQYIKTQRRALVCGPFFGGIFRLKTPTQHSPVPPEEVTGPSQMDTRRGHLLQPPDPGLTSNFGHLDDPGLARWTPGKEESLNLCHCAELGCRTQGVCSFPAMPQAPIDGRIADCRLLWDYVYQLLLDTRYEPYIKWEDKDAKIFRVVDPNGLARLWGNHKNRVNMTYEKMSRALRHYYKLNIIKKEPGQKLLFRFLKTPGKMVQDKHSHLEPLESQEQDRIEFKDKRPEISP
The settings on record: protein: recombinant; tags: N-terminal GST; dsDNA, one strand shown. Summed up:
as §1

The next assay concerns the target T11, ELF5 (Homo sapiens, UniProt Q9UKW6-2 1-255).
T11 sequence: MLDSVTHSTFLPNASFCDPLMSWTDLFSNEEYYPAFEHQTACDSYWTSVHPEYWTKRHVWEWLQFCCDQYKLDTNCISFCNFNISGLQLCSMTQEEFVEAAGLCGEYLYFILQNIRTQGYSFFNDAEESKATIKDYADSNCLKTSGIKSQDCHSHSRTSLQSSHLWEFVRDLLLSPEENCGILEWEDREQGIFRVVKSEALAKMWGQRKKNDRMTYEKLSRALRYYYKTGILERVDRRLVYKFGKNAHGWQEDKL
The settings on record: protein: recombinant; tags: N-terminal GST; dsDNA, one strand shown. In a few lines: as §1

For another assay, the target named is T12, ETV3 (Homo sapiens, UniProt P41162-2 1-143).
T12 sequence: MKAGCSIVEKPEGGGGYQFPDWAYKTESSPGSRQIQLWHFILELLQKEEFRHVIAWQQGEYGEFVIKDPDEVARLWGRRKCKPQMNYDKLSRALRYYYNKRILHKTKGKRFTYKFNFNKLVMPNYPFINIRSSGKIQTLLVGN
The settings on record: protein: recombinant; tags: N-terminal GST; dsDNA, one strand shown. Summed up:
as §1

The target in a further assay is ETV6 (Homo sapiens, UniProt P41212 1-452). The settings on record: protein: recombinant; tags: N-terminal GST; dsDNA, one strand shown. In a few lines:
as §1

Results on one sequence are retold here after article PMC7862700, “An all-to-all approach to the identification of sequence-specific readers for epigenetic DNA modifications on cytosine”.

Chain of ETV5 (P41161 whole entry): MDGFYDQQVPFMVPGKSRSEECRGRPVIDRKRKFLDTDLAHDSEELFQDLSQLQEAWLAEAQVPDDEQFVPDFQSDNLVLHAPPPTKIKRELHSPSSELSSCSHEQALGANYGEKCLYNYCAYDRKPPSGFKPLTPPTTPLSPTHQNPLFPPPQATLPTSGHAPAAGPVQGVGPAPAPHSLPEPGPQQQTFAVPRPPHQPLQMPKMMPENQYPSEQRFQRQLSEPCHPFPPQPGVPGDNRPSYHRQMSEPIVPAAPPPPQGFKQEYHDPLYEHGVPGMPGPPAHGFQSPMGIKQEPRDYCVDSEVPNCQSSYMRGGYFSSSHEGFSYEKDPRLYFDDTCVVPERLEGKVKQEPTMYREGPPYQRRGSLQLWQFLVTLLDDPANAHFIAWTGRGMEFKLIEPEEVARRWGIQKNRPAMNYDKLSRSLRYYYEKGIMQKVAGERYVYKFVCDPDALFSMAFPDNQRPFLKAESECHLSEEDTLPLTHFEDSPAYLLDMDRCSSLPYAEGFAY
Chain of CRX (O43186 whole entry): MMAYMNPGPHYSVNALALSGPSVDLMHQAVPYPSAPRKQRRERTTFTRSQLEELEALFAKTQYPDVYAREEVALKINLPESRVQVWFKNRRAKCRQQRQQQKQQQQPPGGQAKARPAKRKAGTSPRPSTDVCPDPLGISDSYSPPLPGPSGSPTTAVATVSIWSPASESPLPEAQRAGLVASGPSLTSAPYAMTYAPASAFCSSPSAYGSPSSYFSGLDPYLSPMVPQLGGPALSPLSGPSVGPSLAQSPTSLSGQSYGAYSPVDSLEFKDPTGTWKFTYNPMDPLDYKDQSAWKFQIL
Chain of ELF4 (Q99607 whole entry): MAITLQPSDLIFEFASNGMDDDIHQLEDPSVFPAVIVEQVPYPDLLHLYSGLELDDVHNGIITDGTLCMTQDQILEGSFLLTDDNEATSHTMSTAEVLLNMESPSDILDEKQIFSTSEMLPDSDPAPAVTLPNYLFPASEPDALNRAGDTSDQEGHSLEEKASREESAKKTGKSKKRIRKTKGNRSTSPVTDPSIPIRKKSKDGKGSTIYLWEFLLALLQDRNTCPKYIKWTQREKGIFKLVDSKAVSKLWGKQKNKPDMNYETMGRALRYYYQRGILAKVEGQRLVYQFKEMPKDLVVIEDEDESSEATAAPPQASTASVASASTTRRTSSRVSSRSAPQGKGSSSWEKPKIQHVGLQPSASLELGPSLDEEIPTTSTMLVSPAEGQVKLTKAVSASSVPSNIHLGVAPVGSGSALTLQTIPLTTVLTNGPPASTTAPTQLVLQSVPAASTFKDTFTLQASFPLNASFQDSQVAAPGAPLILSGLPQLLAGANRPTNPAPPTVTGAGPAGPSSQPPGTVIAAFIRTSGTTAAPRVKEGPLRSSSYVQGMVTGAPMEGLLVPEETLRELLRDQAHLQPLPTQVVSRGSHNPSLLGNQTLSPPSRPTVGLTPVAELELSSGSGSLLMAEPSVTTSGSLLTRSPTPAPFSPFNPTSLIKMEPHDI
Chain of ETV1 (P50549 whole entry): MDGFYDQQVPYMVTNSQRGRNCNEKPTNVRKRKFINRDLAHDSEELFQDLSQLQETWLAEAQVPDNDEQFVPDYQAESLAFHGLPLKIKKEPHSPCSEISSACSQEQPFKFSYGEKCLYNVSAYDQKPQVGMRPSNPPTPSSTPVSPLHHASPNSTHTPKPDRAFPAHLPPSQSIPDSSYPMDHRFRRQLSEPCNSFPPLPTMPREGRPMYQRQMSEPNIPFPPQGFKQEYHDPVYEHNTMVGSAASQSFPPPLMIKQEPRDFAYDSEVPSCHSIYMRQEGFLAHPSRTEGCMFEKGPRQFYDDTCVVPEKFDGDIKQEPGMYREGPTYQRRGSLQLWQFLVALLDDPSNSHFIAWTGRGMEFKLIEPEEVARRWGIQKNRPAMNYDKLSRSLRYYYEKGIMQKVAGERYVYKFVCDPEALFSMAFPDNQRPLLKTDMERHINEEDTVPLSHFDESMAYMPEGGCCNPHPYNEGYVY
Chain of ETV6 (P41212 whole entry): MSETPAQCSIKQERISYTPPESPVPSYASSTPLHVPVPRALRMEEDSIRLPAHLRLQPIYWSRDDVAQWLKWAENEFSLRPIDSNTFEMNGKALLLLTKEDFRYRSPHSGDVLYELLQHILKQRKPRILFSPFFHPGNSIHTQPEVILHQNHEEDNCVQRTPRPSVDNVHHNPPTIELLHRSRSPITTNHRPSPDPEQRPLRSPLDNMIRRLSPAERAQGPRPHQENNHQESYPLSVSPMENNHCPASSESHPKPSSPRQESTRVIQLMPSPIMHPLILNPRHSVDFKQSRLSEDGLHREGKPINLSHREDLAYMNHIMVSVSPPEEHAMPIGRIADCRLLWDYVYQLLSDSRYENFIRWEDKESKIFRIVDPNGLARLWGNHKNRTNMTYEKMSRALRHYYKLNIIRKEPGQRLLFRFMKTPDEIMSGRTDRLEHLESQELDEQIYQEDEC
Chain of HSF1 (Q00613 whole entry): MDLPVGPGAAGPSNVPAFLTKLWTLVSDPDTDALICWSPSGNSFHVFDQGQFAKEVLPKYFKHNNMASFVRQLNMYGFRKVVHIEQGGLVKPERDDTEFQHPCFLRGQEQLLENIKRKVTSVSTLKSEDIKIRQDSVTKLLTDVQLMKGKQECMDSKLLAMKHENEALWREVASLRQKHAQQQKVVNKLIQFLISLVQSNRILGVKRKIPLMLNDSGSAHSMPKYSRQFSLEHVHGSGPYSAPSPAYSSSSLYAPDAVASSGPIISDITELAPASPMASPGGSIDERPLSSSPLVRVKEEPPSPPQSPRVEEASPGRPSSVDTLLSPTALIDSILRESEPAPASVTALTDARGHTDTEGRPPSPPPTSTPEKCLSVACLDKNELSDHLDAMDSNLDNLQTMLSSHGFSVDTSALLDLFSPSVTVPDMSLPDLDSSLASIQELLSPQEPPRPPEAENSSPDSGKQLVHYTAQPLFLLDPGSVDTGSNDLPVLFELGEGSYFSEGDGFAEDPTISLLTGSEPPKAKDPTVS

Regarding ACAATT, the binding signal with FEV is 1.27 fold enrichment (6-mer frequency, TF over GST control); with ETV5, 1.33 fold enrichment (6-mer frequency, TF over GST control); with HSF1, 1.18 fold enrichment (6-mer frequency, TF over GST control); with SPIC, 1.17 fold enrichment (6-mer frequency, TF over GST control); with ELF4, 1.25 fold enrichment (6-mer frequency, TF over GST control); in the assay with ELK4, 1.26 fold enrichment (6-mer frequency, TF over GST control). Moreover, the binding signal with ETV2 was 1.29 fold enrichment (6-mer frequency, TF over GST control); in the assay with ELF3 it was 1.35 fold enrichment (6-mer frequency, TF over GST control); in the assay with CRX it was 1.13 fold enrichment (6-mer frequency, TF over GST control); in the assay with ETV1 it was 1.24 fold enrichment (6-mer frequency, TF over GST control); with ERF, 1.25 fold enrichment (6-mer frequency, TF over GST control); in the assay with ETV3L, 1.23 fold enrichment (6-mer frequency, TF over GST control). Further, the binding signal with ETS2 was 1.29 fold enrichment (6-mer frequency, TF over GST control); with SPDEF, 1.13 fold enrichment (6-mer frequency, TF over GST control); with ETV7, 1.21 fold enrichment (6-mer frequency, TF over GST control); with ELF5, 1.32 fold enrichment (6-mer frequency, TF over GST control); in the assay with ETV3, 1.27 fold enrichment (6-mer frequency, TF over GST control); with ETV6, 1.25 fold enrichment (6-mer frequency, TF over GST control).
